Reference: PubChem BioAssay
The source made the active and inactive calls.

Tests used:
[1] = small molecules captured by biotinylated probe aFSTL3 – biochemical, small-molecule microarray, fluorescence 635/667, stem cell growth factor project, primary screen (AID 1064); settings: higher = more signal;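 further: measures binding of the biotinylated anti-FSTL3 antibody to printed compounds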
[2] = binders from COS7 lysate, DM2A8 probe, primary screen, torsin A project, cell lysate, small-molecule microarray, fluorescence 635/667 (AID 1065); settings: higher = more signal, COS7 lysate expressing mutant human TOR1A
[3] = small molecules captured by biotinylated probe aFGF2 – biochemical, small-molecule microarray, fluorescence 635/667, stem cell growth factor project, primary screen (AID 1067); settings: higher = more signal;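 further: measures binding of biotinylated aFGF2 protein to printed compounds on slides; z-score merges feature fluorescence and signal-to-noise across triplicate slides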
[4] = small molecules captured by biotinylated probe aFGF10 – biochemical, small-molecule microarray, fluorescence 635/667, stem cell growth factor project, primary screen (AID 1071); settings: higher = more signal;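 further: score merges 667 nm spot intensity and signal to noise from triplicate slides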
[5] = molecular target: Neurogenic locus notch homolog protein 2 (Homo sapiens) (UniProt Q04721); assay: small molecules binding Notch2 protein – biochemical, small-molecule microarray, 635 nm fluorescence, stem cell growth factors, primary screen (AID 1073); settings: higher = more signal
[6] = molecular target: Pro-neuregulin-1, membrane-bound isoform (Homo sapiens) (UniProt Q02297); assay: small molecules binding neuregulin-1 protein – biochemical, small-molecule microarray, fluorescence 635/667, psychiatric disease protein project, primary screen (AID 1075); settings: NRG1 binding, 635 nm fluorescence, higher = more signal;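 further: score combines 667 nm spot fluorescence with signal to noise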
[7] = system: Neuregulin-1 EGF-like domain; assay: small molecules binding NRG1 EGF domain – biochemical, small-molecule microarray, 635 nm fluorescence, primary screen (AID 1081); settings: higher = more signal;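 further: binding of the protein to compounds printed on small-molecule microarray slides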
[8] = FRG1 expression reporter modulators in myotubes – cell-based, C2C12 myotubes, firefly/Renilla luciferase, luminescence, FRG1 inhibition for FSHD, primary screen (AID 1084); settings: FRG1 promoter luciferase, higher = more signal, called active from +8 up or from −8 down
[9] = small molecules captured by biotinylated probe aFST – biochemical, small-molecule microarray, fluorescence 635/667, stem cell growth factor project, primary screen (AID 1086); settings: higher = more signal;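 further: score merges 667 nm fluorescence with signal-to-noise of each printed compound spot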
[10] = binders of probe aHhip on microarray, primary screen, stem cell growth factor project, biochemical, small-molecule microarray, fluorescence 635/667 (AID 1087); settings: higher = more signal;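 further: score merges spot fluorescence at 667nm with spot signal to noise ratio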
[11] = system: PRMT1 (protein arginine N-methyltransferase 1); assay: small molecules binding arginine methyltransferase PRMT1 – biochemical, small-molecule microarray, 635 nm fluorescence, primary screen (AID 1088); settings: higher = more signal;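 further: binding of Prmt1 protein to compounds spotted on small-molecule microarray slides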
[12] = growth effects on S. cerevisiae YJM789 – YJM789 clinical isolate, OD600, 24 h, basal, primary screen (AID 1089); settings: higher = more signal, called active from +8 up or from −8 down;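 further: growth of clinical yeast isolate S. cerevisiae YJM 789 seeded 1000 cells per well; test concentration not given here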
[13] = S. pombe growth modifiers, basal conditions – strain 972, OD600, 24 h, no modulator, primary screen (AID 1090);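 further: basal condition with compound alone and no growth modifier present; test concentration not given here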; settings: S. pombe 972 growth, higher = more signal, called active from +8 up or from −8 down
[14] = budding yeast growth modifiers under rapamycin – strain BY4716, OD600, 96 h, primary screen (AID 1091); further: test concentration not given here; settings: S. cerevisiae BY4716 + rapamycin, higher = more signal, called active from +8 up or from −8 down
[15] = molecular target: Torsin-1A-interacting protein 2 (Homo sapiens) (UniProt Q8NFQ8); assay: small molecules binding lysate-expressed LULL1 – cell lysate, human LULL1 lysate, 635/667 nm fluorescence, primary screen (AID 1092); settings: small-molecule microarray, hLULL1 lysate binding, 635 nm fluorescence; higher = more signal;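 further: probe is lysate of COS7 cells overexpressing human LULL1; score merges per-feature 667 nm fluorescence with signal-to-noise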
[16] = optical density change of DRC41 E. coli – strain DRC41, OD650, 24 h, E. coli filamentation project, primary screen (AID 1093);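 further: MC1000 strain lacking acrAB efflux and sulA so SOS filamentation is blocked; test concentration not given here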; settings: E. coli DRC41 growth, higher = more signal, called active from +8 up or from −8 down
[17] = probe aLefty2 binding to arrayed compounds – biochemical, biotinylated probe, 635/667 nm fluorescence, primary screen (AID 1094); settings: small-molecule microarray, higher = more signal;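 further: score merges spot fluorescence near 667 nm with spot signal-to-noise ratio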
[18] = system: Noggin (protein binding on small-molecule microarray); assay: small molecules binding Noggin protein – biochemical, 635/667 nm fluorescence, primary screen (AID 1095); settings: 635 nm fluorescence, higher = more signal;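 further: score merges 667 nm feature fluorescence with signal to noise over triplicate slides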
[19] = molecular target: Neurogenic locus notch homolog protein 3 (Homo sapiens) (UniProt Q9UM47); assay: small molecules binding NOTCH3 protein – biochemical, 635/667 nm fluorescence, primary screen (AID 1096); settings: small-molecule microarray, 635 nm fluorescence, higher = more signal
[20] = probe aEGFR binding to arrayed compounds – biochemical, biotinylated probe, 635/667 nm fluorescence, primary screen (AID 1097); settings: small-molecule microarray, higher = more signal;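 further: probe is a biotinylated anti-EGFR antibody binding compounds printed on slides; score combines fluorescence near 667 nm and signal to noise of each spot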

Neurogenic locus notch homolog protein 2 (Homo sapiens), sequence (Q04721 whole entry, looked up, canonical isoform): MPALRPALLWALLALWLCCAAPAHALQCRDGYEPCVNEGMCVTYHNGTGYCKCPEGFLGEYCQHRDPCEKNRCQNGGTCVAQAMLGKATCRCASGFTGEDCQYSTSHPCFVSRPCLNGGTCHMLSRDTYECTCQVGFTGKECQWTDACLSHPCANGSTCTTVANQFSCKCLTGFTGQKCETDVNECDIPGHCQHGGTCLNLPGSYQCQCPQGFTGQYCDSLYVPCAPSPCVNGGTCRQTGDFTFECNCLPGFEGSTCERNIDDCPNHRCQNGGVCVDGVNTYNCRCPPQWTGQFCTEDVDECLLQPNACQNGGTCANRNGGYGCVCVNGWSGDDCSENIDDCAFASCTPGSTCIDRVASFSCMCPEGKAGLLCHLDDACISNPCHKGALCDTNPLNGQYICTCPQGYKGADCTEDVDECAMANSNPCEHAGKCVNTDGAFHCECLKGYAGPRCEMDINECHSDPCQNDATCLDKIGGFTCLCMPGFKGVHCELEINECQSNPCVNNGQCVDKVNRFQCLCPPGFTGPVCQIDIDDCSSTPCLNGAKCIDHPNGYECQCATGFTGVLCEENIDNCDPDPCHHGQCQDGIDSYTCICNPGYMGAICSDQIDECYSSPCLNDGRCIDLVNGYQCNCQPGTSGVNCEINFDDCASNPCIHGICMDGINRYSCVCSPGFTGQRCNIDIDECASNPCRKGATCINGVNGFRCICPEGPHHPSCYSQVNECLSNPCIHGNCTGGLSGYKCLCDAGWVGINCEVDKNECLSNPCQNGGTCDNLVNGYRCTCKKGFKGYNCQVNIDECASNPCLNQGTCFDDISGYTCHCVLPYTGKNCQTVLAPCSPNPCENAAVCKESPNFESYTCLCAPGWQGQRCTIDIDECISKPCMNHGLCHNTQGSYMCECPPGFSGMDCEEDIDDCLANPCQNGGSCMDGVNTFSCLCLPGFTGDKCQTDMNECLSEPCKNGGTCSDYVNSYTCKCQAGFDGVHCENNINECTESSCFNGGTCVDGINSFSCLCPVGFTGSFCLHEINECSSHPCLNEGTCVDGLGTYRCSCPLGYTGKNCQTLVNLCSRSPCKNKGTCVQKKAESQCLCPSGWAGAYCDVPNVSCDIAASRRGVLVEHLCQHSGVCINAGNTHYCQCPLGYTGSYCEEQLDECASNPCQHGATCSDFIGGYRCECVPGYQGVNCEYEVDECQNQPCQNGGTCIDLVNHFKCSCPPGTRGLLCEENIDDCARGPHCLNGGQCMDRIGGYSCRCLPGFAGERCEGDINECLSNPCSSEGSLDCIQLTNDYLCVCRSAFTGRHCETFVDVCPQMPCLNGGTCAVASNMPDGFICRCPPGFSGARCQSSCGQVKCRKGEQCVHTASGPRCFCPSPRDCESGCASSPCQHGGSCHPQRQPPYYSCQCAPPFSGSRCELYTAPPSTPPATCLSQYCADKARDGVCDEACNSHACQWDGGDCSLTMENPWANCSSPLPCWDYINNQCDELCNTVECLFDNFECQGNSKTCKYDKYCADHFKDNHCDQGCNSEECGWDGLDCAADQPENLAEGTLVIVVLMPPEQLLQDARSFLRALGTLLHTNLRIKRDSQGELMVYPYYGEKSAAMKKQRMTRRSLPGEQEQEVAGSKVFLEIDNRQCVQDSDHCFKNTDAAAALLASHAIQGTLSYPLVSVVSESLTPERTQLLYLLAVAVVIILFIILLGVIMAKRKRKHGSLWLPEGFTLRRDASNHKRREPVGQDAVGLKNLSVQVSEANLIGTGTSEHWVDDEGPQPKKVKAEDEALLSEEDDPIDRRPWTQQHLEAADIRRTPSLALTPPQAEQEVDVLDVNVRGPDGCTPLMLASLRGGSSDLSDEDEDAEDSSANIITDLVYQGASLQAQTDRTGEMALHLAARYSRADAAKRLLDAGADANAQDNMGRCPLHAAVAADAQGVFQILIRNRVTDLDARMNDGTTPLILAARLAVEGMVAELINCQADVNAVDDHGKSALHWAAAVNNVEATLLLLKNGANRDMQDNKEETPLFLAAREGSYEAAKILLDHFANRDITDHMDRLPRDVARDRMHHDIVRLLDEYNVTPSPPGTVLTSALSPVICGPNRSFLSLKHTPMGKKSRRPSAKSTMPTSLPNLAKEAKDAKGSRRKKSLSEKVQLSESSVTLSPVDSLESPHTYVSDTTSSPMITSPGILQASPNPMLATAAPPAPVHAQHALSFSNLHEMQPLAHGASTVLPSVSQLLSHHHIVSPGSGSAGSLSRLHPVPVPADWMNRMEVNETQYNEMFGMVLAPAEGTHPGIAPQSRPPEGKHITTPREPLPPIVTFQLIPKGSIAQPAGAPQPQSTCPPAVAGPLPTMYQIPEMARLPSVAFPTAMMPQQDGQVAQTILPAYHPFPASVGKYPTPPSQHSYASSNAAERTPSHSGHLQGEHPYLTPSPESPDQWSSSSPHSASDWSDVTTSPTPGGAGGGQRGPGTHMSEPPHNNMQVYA
Neurogenic locus notch homolog protein 3 (Homo sapiens), sequence (Q9UM47 whole entry, looked up): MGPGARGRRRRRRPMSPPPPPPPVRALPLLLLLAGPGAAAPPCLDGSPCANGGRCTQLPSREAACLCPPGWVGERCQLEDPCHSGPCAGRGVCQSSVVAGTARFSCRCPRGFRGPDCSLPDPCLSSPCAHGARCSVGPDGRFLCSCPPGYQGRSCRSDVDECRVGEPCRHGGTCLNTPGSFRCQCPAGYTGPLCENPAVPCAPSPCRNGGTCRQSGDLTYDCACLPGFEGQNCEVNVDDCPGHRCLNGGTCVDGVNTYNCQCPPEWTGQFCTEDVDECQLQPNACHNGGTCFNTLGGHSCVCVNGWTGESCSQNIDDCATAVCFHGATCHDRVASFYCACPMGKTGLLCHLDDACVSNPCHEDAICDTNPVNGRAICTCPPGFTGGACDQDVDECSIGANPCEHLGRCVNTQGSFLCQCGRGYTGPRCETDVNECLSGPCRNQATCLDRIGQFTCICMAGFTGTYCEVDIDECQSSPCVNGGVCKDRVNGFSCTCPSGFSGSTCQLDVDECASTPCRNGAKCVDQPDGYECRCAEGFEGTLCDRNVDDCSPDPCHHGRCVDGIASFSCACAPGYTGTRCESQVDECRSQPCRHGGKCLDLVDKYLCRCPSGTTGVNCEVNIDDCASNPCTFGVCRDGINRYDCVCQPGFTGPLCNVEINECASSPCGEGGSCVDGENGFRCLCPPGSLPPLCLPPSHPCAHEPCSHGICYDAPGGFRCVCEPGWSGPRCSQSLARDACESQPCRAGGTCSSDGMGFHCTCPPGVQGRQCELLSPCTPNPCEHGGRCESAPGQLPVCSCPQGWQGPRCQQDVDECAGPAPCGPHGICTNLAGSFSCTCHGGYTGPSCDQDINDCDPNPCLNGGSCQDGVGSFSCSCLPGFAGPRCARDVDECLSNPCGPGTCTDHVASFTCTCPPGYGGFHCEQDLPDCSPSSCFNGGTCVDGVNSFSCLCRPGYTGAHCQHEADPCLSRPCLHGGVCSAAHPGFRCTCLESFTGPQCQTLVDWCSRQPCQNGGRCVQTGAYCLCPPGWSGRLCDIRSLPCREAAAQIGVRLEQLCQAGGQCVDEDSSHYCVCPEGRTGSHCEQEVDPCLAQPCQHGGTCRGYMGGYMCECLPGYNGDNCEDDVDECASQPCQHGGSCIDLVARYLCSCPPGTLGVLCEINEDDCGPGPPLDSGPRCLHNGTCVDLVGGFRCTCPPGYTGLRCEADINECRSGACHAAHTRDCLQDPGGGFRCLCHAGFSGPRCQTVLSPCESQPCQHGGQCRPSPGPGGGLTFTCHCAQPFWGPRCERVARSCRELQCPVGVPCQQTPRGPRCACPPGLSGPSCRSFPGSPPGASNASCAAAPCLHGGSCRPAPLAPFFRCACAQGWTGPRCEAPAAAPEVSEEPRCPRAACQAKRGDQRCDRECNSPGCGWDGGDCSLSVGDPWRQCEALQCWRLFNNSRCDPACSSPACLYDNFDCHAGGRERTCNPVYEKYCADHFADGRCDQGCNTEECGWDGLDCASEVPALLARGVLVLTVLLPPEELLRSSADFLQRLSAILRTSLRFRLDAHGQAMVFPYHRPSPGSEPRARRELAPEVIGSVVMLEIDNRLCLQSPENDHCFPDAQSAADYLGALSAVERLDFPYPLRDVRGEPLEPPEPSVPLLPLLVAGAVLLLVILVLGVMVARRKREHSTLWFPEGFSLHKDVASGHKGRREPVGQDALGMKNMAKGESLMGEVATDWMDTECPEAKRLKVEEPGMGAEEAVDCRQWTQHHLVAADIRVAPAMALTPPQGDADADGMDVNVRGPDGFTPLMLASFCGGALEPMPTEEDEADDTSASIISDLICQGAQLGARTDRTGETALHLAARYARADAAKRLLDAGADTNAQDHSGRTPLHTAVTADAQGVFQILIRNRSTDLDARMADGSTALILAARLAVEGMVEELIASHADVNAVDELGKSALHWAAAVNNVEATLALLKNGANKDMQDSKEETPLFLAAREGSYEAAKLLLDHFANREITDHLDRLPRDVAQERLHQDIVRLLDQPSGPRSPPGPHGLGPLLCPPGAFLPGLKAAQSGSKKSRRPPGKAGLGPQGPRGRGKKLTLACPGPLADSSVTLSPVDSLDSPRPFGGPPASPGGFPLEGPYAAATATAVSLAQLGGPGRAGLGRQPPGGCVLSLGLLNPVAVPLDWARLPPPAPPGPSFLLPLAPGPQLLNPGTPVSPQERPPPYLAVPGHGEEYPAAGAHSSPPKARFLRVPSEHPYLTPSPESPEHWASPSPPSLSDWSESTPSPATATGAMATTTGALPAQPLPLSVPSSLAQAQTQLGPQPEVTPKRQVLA

SMILES	composite z-score [1]	composite z-score [2]	composite z-score [3]	composite z-score [4]	composite z-score [5]	composite z-score [6]	composite z-score [7]	z-score [8]	composite z-score [9]	composite z-score [10]	composite z-score [11]	z-score [12]	z-score [13]	z-score [14]	composite z-score [15]	z-score [16]	composite z-score [17]	composite z-score [18]	composite z-score [19]	composite z-score [20]
COc1ccc([Si](C)(C)[C@H]2[C@H](CCn3cc([C@H](O)c4ccccc4)nn3)O[C@@]3(C(=O)N(C)c4c(Br)cc(C)cc43)[C@@H]2C)cc1	-0.0258	0.48	-0.113	-0.327	-0.442	0.218	0.881	-0.905 (inactive)	-0.438	-0.0994	0.661	0.31 (inactive)	0.467 (inactive)	1.34 (inactive)	-0.168	0.832 (inactive)	-0.138	1.96	-0.615	-0.179
CN(C)CCCC[C@@H]1NC(=O)[C@H]2C[C@@H](C(=O)O)[C@@H](c3cccc(OCCO)c3)N2C1=O	0.794	1.13	-0.0238	0.105	0.146	0.212	1.44	6.56 (inactive)	0.547	0.0374	1.4	-0.733 (inactive)	-1.36 (inactive)	0.102 (inactive)	2.1	0.579 (inactive)	0.495	1.19	0.87	0.169
CN(C)C(=O)[C@]1(Cc2ccccc2)N=C(c2ccc(OCCCO)cc2)O[C@@H]1c1ccccc1	-0.129	0.984	0.0376	1.08	1.46	1.78	1.28	-0.306 (inactive)	0.952	0.127	1.52	0.0608 (inactive)	-3.66 (inactive)	-0.344 (inactive)	3.52	-0.465 (inactive)	0.0735	0.372	0.771	-0.0157
CCC(CC)C(O)C1C=CC2C(=O)N(C)C(=O)C2N1N1CCCCC1 (stereo not given)	0.104	0.816	0.121	0.837	1.31	1.83	1.23	0.855 (inactive)	1.29	0.281	1.36	-0.059 (inactive)	0.274 (inactive)	-0.537 (inactive)	3.42	-1.29 (inactive)	0.0353	0.334	1.04	0.0142
COc1ccc(NC(=O)O[C@H]2[C@H](OC(=O)Nc3ccc4c(c3)OCO4)[C@H](OC(=O)Nc3ccc4c(c3)OCO4)[C@@H](OC)O[C@@H]2CO)cc1	0.198	0.347	0.0519	0.739	0.302	0.978	0.905	3.53 (inactive)	0.327	0.142	1.54	1.87 (inactive)	1.41 (inactive)	4.72 (inactive)	2.96	0.212 (inactive)	-0.121	-0.0137	0.569	-0.0922
C=C(COC)/C(=C/C[C@H](OC(=O)c1ccncc1)c1ccc(OCCO)cc1)c1cc(C(=O)OC)ccc1OC	-0.139	-0.0024	0.0436	1.08	0.0841	0.358	1.03	-0.992 (inactive)	1.42	0.113	1.41	-0.823 (inactive)	-1.2 (inactive)	-0.649 (inactive)	2.28	1.59 (inactive)	-0.0337	1.01	1.1	-0.0828
COC(=O)[C@@]1(Cc2ccc(OC)cc2)[C@@H]2[C@@H](CC(=O)[C@H]2CC(=O)C(=O)N2CCCC2)CN1C(=O)c1ccccc1	2.42	0.296	0.926	0.884	1.69	1.94	1.24	1.31 (inactive)	2.67	2.65	0.281	-0.347 (inactive)	0.304 (inactive)	-0.0364 (inactive)	2.6	-0.455 (inactive)	1.76	0.156	1.09	1.26
CN(C)CCCCNC(=O)[C@H]1C[C@H]2C(=O)NCC(=O)N2[C@H]1c1cccc(OCCO)c1	-0.295	-0.0314	-0.155	-0.224	-0.342	0.401	1.19	0.836 (inactive)	-0.324	-0.485	0.826	0.259 (inactive)	1.06 (inactive)	-0.431 (inactive)	1.6	0.52 (inactive)	-0.121	0.938	1.01	-0.3
CC(C)C[C@H]1NC(=O)[C@H](Cc2ccccc2)NC(=O)[C@@]23C(=O)N[C@@H](Cc4ccccc4)C2[C@H](C)[C@@]2(C)O[C@H]2C3/C=C/C/C=C\CNC1=O (stereo not given in full)	-0.263	0.919	-0.116	0.461	0.777	1.03	1.05	2.48 (inactive)	0.089	0.0626	1.21	-1.12 (inactive)	-0.667 (inactive)	-0.302 (inactive)	1.46	-1.03 (inactive)	-0.123	0.426	0.852	-0.0968
CCCCC(O)C1C=CC2C(=O)NC(=O)C2N1Nc1ccc(Cl)cc1Cl (stereo not given)	0.439	-0.384	0.0127	0.612	0.866	1.3	1.09	0.0812 (inactive)	0.691	-0.27	-0.338	-25.2 (active)	-8.47 (active)	-1.58 (inactive)	2.28	-1.55 (inactive)	0.259	-0.314	0.303	-0.0232
C=CCC(OC(C)=O)[C@@H]1[C@@H](N(Cc2ccc(-c3cccc(C(F)(F)F)c3)o2)C(=O)Cc2ccc(F)cc2)c2cc(OCCCO)ccc2N1C(=O)c1ccc2ccccc2c1 (stereo not given in full)	0.196	0.167	-0.133	-0.428	-0.58	-0.28	-0.0656	0.512 (inactive)	0.487	-0.0994	-1.22	-0.428 (inactive)	0.498 (inactive)	-1.2 (inactive)	-0.305	-0.381 (inactive)	-0.0485	0.0055	-0.35	0.0804
